Experimental findings from PubChem BioAssay AID504810 (National Center for Advancing Translational Sciences (NCATS), 2011) are described below.

Screen size: about 330,000 compounds; about 670 (0.2%) were called active. For the sample, actives were picked, then their nearest neighbours and some compounds at random. Values without a mark were called inactive.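 The calls were made as follows: active = activity change below a set negative limit, meaning inhibition stronger than a set level (cut at about -70% in these data); inconclusive = activity change between two set negative limits; inactive = the rest.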
% is scaled to controls: 0 for no effect and ±100 for the full control effect.

Chain of Thyrotropin receptor (Homo sapiens) (P16473 whole entry, looked up): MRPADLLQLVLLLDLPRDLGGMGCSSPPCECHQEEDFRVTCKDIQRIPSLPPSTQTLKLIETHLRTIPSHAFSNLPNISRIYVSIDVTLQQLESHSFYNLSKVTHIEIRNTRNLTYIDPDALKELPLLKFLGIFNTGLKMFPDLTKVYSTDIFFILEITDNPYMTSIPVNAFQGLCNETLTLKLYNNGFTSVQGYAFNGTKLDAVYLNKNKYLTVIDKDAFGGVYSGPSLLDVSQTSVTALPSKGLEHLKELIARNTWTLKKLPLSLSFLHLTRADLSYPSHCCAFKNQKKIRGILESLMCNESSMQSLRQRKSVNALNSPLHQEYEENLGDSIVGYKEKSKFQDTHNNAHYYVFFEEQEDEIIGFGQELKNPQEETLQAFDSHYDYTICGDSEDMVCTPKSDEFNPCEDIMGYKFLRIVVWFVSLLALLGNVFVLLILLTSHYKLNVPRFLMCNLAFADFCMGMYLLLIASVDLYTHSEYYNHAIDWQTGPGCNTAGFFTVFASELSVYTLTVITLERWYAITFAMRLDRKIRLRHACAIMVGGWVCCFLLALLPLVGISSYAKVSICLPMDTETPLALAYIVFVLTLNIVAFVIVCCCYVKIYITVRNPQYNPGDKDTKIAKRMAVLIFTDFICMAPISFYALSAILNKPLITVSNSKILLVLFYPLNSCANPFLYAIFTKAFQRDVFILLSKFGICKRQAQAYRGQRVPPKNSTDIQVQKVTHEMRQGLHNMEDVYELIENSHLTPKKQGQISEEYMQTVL

This assay addresses Thyrotropin receptor (Homo sapiens) (UniProt P16473). As to the kind of experiment: Antagonists of the Thyroid Stimulating Hormone Receptor: HTS campaign. The following applies: TSHR-expressing cells, TSH-stimulated cAMP HTRF, 2 h; at 11.5 µM; stronger effect = lower value. The text has this: The thyroid-stimulating hormone receptor (TSHR) is a member of the 7 trans-membrane-spanning receptor (7TMR) family of cell surface receptors. TSHR-mediated hyperthyroidism is important in thyroid pathology. The development of small molecule antagonists of TSHR may lead to therapeutic approaches for TSHR-mediated hyperthyroidism caused by constitutively activating mutations or stimulating auto-antibodies associated with Graves' disease. Graves' disease is the leading cause of hyperthyroidism and is caused by autoantibodies that stimulate TSHR (TsAbs) causing thyroid growth and unregulated overproduction of thyroid hormones and existing treatments have liabilities (agranulocytosis). In addition, TSHRs are known to be expressed in multiple extrathyroidal tissues including bone, brain, kidney, testis, fat and cells of the immune system but the role of the TSHR in these tissues is not clear. Therefore, TSHR antagonists/inverse agonists could be used as probes of extrathyroidal TSHR function. Finally, TSHR inverse agonists, which are a subclass of antagonists that inhibit agonist-independent (or basal or constitutive) TSHR signaling, could be used to inhibit TSH-independent signaling in patients with recurrent or metastatic thyroid cancer who are receiving thyroid hormone to suppress TSH. In collaboration between scientist from the NCGC and the NIDDK, a miniaturized HTRF high-throughput screen was developed. It's a cell based assay, where an anti cAMP antibody contains a fluorescent cryptate tag (excitation 337 nm; emission 620 nm) and the acceptor is cAMP-d2 (excitation 620 nm; emission 665 nm). When antibody and cAMP-d2 interact and are excited by a 337 nm light, a FRET occurs resulting in emission at 665 nm. The assay is competition between cAMP-d2 and cAMP (from the cell lysate). The homogeneous protocol allows for one step dispense after stimulation that is automation friendly. NIH Chemical Genomics Center [NCGC] NIH Molecular Libraries Probe Centers Network [MLPCN] MLPCN Grant: MH090855-01 Assay Submitter (PI): Marvin Gerhengorn
1. 3ul of 200 TSHR freshly harvested cells/well are dispensed into a 1536 TC-treated white solid bottom plate. 2. Through pintool addition, 23nl of compounds and control in 100% DMSO are added to the plate. 3. Then 1ul of EC80 TSH (4nM final) is added to the plate. 4. Assay is incubated at 37 deg C for 2 hours. 5. 2ul of cAMP antibody diluted 1:20 in lysis buffer is added. 6. Immediately following, 2ul of d2 diluted 1:20 in HBSS is added seperately. 7. The assay is incubated for 30 minutes at ambient room temperature. 8. The result is obtained by using a ViewLux read-out with HTRF settings.
For orientation: TR-FRET usually uses a lanthanide donor and a delayed reading to cut background.
Consider `NC(=O)C1(N2CCCCC2)CCN(C(=S)Nc2ccc(Cl)cc2)CC1`, for which the activity change, negative = inhibition is 25.4%.

Consider `C1CC1Cc1noc(CN2CCN(CC3CC3)CC2)n1`, for which the activity change, negative = inhibition was 3.76%.

For `Oc1c(Cl)cc(Cl)c(Cl)c1Cc1c(O)c(Cl)cc(Cl)c1Cl`, the activity change, negative = inhibition was -103% (active).

With `COc1cc(OC)c(S(=O)(=O)Nc2ccccc2C(=O)O)cc1S(=O)(=O)Nc1ccccc1C(=O)O`, the activity change, negative = inhibition is -2.52%.

Consider `CC1(C)CC(CCC(=O)Nc2ccccc2Cl)C(=O)O1` (stereo not drawn), for which the activity change, negative = inhibition is 13.5%.

For the compound `CC(Sc1nncs1)C(=O)NCc1ccc2c(c1)OCO2` (stereo not drawn), the activity change, negative = inhibition is 18.9%.

Take `Cc1ccc(SCC(=O)c2cc(C)c(OC(=S)N(C)C)c(C)c2)cc1`: the activity change, negative = inhibition was -25%.

Turning to `C[C@H](NC(=O)c1nc[nH]c1C(=O)NCC(=O)OC(C)(C)C)C(=O)OCc1ccccc1`, the activity change, negative = inhibition is -7.53%.

Regarding `CC1(C)NC(=O)N(CC(=O)N2CCN(S(=O)(=O)c3ccccc3F)CC2)C1=O`, the activity change, negative = inhibition was 1.38%.

`COc1ccc(-n2cnnc2SCC(=O)Nc2cccc([N+](=O)[O-])c2)cc1`: the activity change, negative = inhibition was -5.22%.

For the compound `O=C(CCSCCc1ccccn1)Nc1nccs1`, the activity change, negative = inhibition is -1.45%.

Regarding `Cc1cc(=O)oc2c(C)c(OC(C)C(=O)NC3CCN(Cc4ccccc4)CC3)ccc12` (stereo not drawn), the activity change, negative = inhibition was -2.61%.

For `Cc1nc2nc(CSc3nc4ccccc4s3)cc(=O)n2[nH]1`, the activity change, negative = inhibition was -15%.

With `O=C(O)CCn1cc(/C=C/C(=O)c2ccc(Cl)cc2)c(-c2cccc(Br)c2)n1`, the activity change, negative = inhibition was -11.6%.

For the compound `Cc1ccccc1CN1C[C@@H]2C[C@@H](c3cn(C)nc3-c3ccccc3)N3CCC[C@@]23C1=O`, the activity change, negative = inhibition was 2.86%.

`O=C(CN1C(=O)NC2(CCCCCC2)C1=O)Nc1ccc([N+](=O)[O-])cc1`: the activity change, negative = inhibition is 0.839%.

`C=CCc1ccccc1OCC(O)CN1CCN(CCO)CC1` (stereo not drawn): the activity change, negative = inhibition was 3.81%.

As to `CC(NC(=O)COC(=O)CCC(=O)c1ccc(Cl)cc1)c1ccccc1` (stereo not drawn), the activity change, negative = inhibition is -10.7%.

On to `Cc1nc2ccccc2c(=O)n1NC(=O)c1ccc(Cl)c([N+](=O)[O-])c1`, for which the activity change, negative = inhibition was -24.1%.

Turning to `CN(c1ccccc1)S(=O)(=O)c1cc(C(=O)Nc2nc3ccccc3[nH]2)ccc1Cl`, the activity change, negative = inhibition was -76.7% (active).

With `CC1(c2ccc3ccccc3c2)NC(=O)N(CC(N)=O)C1=O` (stereo not drawn), the activity change, negative = inhibition is -6.17%.

With `Cc1ccc(S(=O)(=O)N2[C@@H](c3ccc(Br)cc3)C(C(=O)O)=C[C@H]2CC2CCCC2)cc1`, the activity change, negative = inhibition is -5.29%.

Take `CC(C)Cc1nn2c(=O)cc(O)nc2s1`: the activity change, negative = inhibition was 2.07%.

As for `Cc1sc2ncn(CC(=O)NCCCC(=O)N(C)Cc3ccccc3)c(=O)c2c1C`, the activity change, negative = inhibition was 3.25%.

Regarding `Nc1ccc(Nc2cc(O)c3ncccc3c2)cc1`, the activity change, negative = inhibition was -16%.

Consider `CC(=O)/C(C)=N/O`, for which the activity change, negative = inhibition was 17.4%.

Take `COc1ccc(CCNC(=O)C2CC3Cn4c(nc5cc(C)c(C)cc54)C3N2C)cc1` (stereo not drawn): the activity change, negative = inhibition is -1.1%.

As for `CN(c1ccccc1)S(=O)(=O)c1cc(C(=O)OCC(=O)N2CCN(C(=O)c3ccco3)CC2)ccc1Cl`, the activity change, negative = inhibition was -10.1%.

Regarding `CC(NC(=O)Cn1cc(C(F)(F)F)cc(Cl)c1=O)c1ccccc1` (stereo not drawn), the activity change, negative = inhibition is 7.91%.

`CSc1nnc(-c2ccc(C(F)(F)F)cn2)o1`: the activity change, negative = inhibition is 7.33%.

As to `CC(=O)N1c2ccc(S(=O)(=O)N(C)CC(=O)N(C)Cc3ccccc3)cc2CC1C` (stereo not drawn), the activity change, negative = inhibition was -99.1% (active).

Take `COC(=O)c1cc(=O)n(-c2c(Cl)cc(C(F)(F)F)cc2Cl)[nH]1`: the activity change, negative = inhibition is -90% (active).

Regarding `CC(C)Cn1c(=O)c2ccccc2n2c(CCC(=O)NCc3ccccn3)nnc12`, the activity change, negative = inhibition is 3.77%.

In the case of `CCCC1(C(=O)OC)NC(c2ccco2)C2C(=O)N(C)C(=O)C21` (stereo not drawn), the activity change, negative = inhibition is -3.19%.

For the compound `COC(=O)c1ccc(COC(=O)c2c(C)nn(Cc3ccccc3Cl)c2Cl)o1`, the activity change, negative = inhibition is -21.4%.

Turning to `CCOC(=O)c1ccccc1NS(=O)(=O)c1c(C)nc2sccn2c1=O`, the activity change, negative = inhibition is 3.11%.

For the compound `Cc1ccnc(NS(=O)(=O)c2ccc(NC(=O)c3oc4ccccc4c3C)cc2)n1`, the activity change, negative = inhibition was -4.53%.

For the compound `Cc1csc(NC(=O)CSc2nc(=O)n(CCCN(C)C)c3c2CCC3)n1`, the activity change, negative = inhibition is -6.64%.

For `CCOc1ccc(C(CC(=O)O)NC(=O)C23CC4CC(CC(C4)C2)C3)cc1OC` (stereo not drawn), the activity change, negative = inhibition is -4.83%.

For `Cc1cc(C(=O)N/N=C/c2cc([N+](=O)[O-])cc(C)c2O)n[nH]1`, the activity change, negative = inhibition was 13.9%.

In the case of `CCOC(=O)[C@H]1[C@H]2COc3ccc(C)cc3[C@@H]2N2C(=O)CN(Cc3ccc(F)cc3)C(=O)[C@@]12C`, the activity change, negative = inhibition is -7.74%.

Consider `CCCCCCCCc1c(O)nc(-n2[nH]c(C)c(CCO)c2=O)[nH]c1=O`, for which the activity change, negative = inhibition was 7.75%.

For the compound `Cc1ccnc(NS(=O)(=O)c2ccc(NC(=O)c3oc4ccc(F)cc4c3C)cc2)n1`, the activity change, negative = inhibition was 4.87%.

In the case of `Cc1cc2occ(CC(=O)NNC(=O)c3ccccc3F)c2cc1C`, the activity change, negative = inhibition was 3.48%.

As for `CC(C)c1ccc(NC(=S)NC2CC3C=CC2C3)cc1` (stereo not drawn), the activity change, negative = inhibition was -4.5%.

`Cc1ccc(S(=O)(=O)N(C)c2ccc(OCC(=O)NC3=NCCS3)cc2)cc1`: the activity change, negative = inhibition was 26.8%.

In the case of `O=C(Nc1ccc(C(=O)NCc2ccccc2Cl)cc1)C1=CSCCO1`, the activity change, negative = inhibition is -135% (active).

Regarding `Fc1ccc(-n2c(Cc3ccccc3)nnc2SCc2nc(-c3ccc(Cl)cc3)no2)cc1`, the activity change, negative = inhibition is 7.8%.

With `COc1ccc(/C=C/C(=O)OCC(=O)NC2CCCCCC2)cc1OC`, the activity change, negative = inhibition is -8.81%.

With `Cc1cccc(NC(=O)c2ccc(S(=O)(=O)N(C)c3ccccc3)cc2)n1`, the activity change, negative = inhibition was -19.5%.

In the case of `CC[C@]12c3[nH]c4ccc(Cl)cc4c3CCN1C(=O)[C@@H](CC(=O)NCCCOC)C[C@@H]2C(=O)N1CCN(C(=O)C2CC2)CC1`, the activity change, negative = inhibition is 11.4%.

On to `CCOc1ccc(N(CC(=O)NCCc2ccc(F)cc2)S(=O)(=O)c2ccccc2)cc1`, for which the activity change, negative = inhibition was -7.25%.

Regarding `NC(=O)C1CCN(c2nc(-c3cccc(F)c3)cs2)CC1`, the activity change, negative = inhibition is -7.85%.

With `O=C(CNC(=O)c1cc(=O)[nH]c2ccccc12)Nc1ccc(F)c(F)c1`, the activity change, negative = inhibition is 1.67%.

As to `CCN(CC(=O)Nc1ccc(NC(C)=O)cc1)C(=O)C1CC(=O)N(Cc2ccc(C)cc2)C1` (stereo not drawn), the activity change, negative = inhibition was 0.752%.

With `N#Cc1c(Cl)nc(-c2cccnc2)nc1-c1ccccc1`, the activity change, negative = inhibition is 3.65%.

Regarding `CCNC(=O)N1CCN(S(=O)(=O)c2ccc3c(c2)OCCCO3)CC1`, the activity change, negative = inhibition is 13%.

Take `O=C(CCNC(=O)Cn1ccc2ccccc2c1=O)NCCC1=CCCCC1`: the activity change, negative = inhibition is 9.22%.
